Assay results as given in the supplement of paper PMC10338343.
± gives the standard deviation.

How the values were obtained:
[1] = system: MILI (PIWIL2) piRISC loaded with piRNA #1 (26 nt); experiment: pre-steady-state target cleavage rate (min^-1); guide: piRNA #1 5'p-UGAGGUAGUAGGUUGUAUAGUAUCCA; higher = faster piRNA-guided slicing of the target; details: auxiliary factor: 500 nM mouse GTSF1
How it was run: (§1)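 Cleave-'n-Seq: a transcribed, DNA-blocked target RNA library (0.1 nM) was mixed with 1 nM active affinity-purified piRISC carrying one synthetic guide, with or without 500 nM GTSF1 partner protein, in HEPES–potassium acetate buffer at 33 °C for 0–8 or 0–960 min. Uncleaved targets were sequenced and normalised to depth and to weakly complementary targets. Three trials were pooled, and k3 was capped at 0.0001 min^-1. The pre-steady-state cleavage rate came from a burst-and-steady-state fit.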

[2] = system: EfPiwi piRISC loaded with piRNA #1 (26 nt); experiment: pre-steady-state target cleavage rate (min^-1); auxiliary factor: 500 nM Ephydatia muelleri Gtsf1; guide: piRNA #1 5'p-UGAGGUAGUAGGUUGUAUAGUAUCCA; MIWI and MILI are mouse PIWI proteins and EfPiwi is from a freshwater sponge; tags in brackets are library labels; higher = faster piRNA-guided slicing of the target
How it was run: as §1

Sequence | pre-steady-state target cleavage rate [1] | pre-steady-state target cleavage rate [2]
GGAGUCGGAUACUAUACAACCUACUACCUCA | 0.187 ± 0.015 | 0.0621 ± 0.024
GGAGACGAUACUAUACAACCAACUACCUGA | 0.00533 ± 0.0024 | 0.00427 ± 0.0022
GGAGACCUUACUCUACAACCUACUACCUCA | 0.202 ± 0.02 | 0.0532 ± 0.019
GGAGACGAUACUAUACAAGCUACAACCUCA | 0.211 ± 0.018 | 0.00442 ± 0.0022
GGAGACCAUACUAUACAACCUACUACCUUA | 0.22 ± 0.024 | 0.0127 ± 0.0048
GGAGUGCUAACUAUACAACCUACUACCUCA | 0.128 ± 0.015 | 0.0117 ± 0.0053
GGAGAGGAUACUAUACAACCUACUACGAGA | 0.00764 ± 0.0034 | 0.00374 ± 0.0018
GGAGACCUAUCUAGUACAACCUACUACCUCA | 0.0316 ± 0.0066 | 0.00434 ± 0.0035
GGAGACGAUUCUAUACAACCUACUUCCUCA | 0.0941 ± 0.016 | 0.00271 ± 0.0022
GGAGACCUAACUAUACAACGUAGUACCUCA | 0.00851 ± 0.0056 | 0.00322 ± 0.0027
GGAGUGGAUACUAUACAACCUACUGACCUCA | 0.0789 ± 0.011 | 0.00401 ± 0.0014
GGAGACGAUACUAUACAAGCUACUACCUCA | 0.269 ± 0.016 | 0.00854 ± 0.0028
